From PubChem
This is a sample that favours compounds with a hit; in the whole collection about 1.7% have one here.
PABP polyA inh = PABP-poly(A) binding inhibition; P11940; PABP-poly(A) RNA binding, fluorescence polarization; 1% of 290,000 active; calls only at 35 µM; AID 2014;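 note: calls also rest on retests at 20 µM and on dose response follow-up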
eIF4E 4G PPI = eIF4E/eIF4G interaction inhibition in translation initiation; TR-FRET eIF4E-eIF4GI(517-606) binding, 2 h; inhibition, % at 21.7 µM; 0.37% of 220,000 active; AID 782;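 active = inhibition above about 30%, limit read from the data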;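 note: 0% = full FRET control wells and 100% = background wells lacking eIF4GI fragment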
EBV gp42 inh = EBV gp42 inhibition; inhibition, % (tested at 21.74 µM); Fluorescence polarization binding assay, mP read-out; 0.42% of 220,000 active; Q1HVG2; in the data active = inhibition above about 50%
Target sequence (Q1HVG2 whole entry, looked up): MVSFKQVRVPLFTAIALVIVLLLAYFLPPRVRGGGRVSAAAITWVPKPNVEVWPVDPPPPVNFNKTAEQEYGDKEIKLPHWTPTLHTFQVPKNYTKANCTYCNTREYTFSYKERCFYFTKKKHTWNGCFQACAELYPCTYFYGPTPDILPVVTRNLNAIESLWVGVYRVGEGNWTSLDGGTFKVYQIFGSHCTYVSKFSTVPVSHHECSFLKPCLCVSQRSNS
eIF4H inh = inhibitors of RNA binding by human eIF4H; Q15056; AID 2012; 0.94% of 290,000 active; eIF4H fluorescence polarization binding assay; inhibition, % at 35 µM;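 note: calls also rest on retests at 20 µM and on dose response follow-up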
MLLE-PAM2 inh = blocks PAM2 peptide binding to the PABP1 MLLE domain; P11940; GST-MLLE / FITC-PAM2 fluorescence polarization; inhibition, % at 20 µM; 0.36% of 360,000 active; in the data active = inhibition above about 35%, passing the limit was not always enough;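 note: plate controls were DMSO wells with GST-MLLE for no effect and wells lacking GST-MLLE protein for full effect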
Numbers without * were called inactive; i = inactive; ? = inconclusive; . = not tested or not shown; + = active, no number; ! = a repeat was not active; [ ] = another dose, or the depositor's remark. Unless noted, the rule behind the calls is not given here.

SMILES	PABP polyA inh	eIF4E 4G PPI	EBV gp42 inh	eIF4H inh	MLLE-PAM2 inh
CCN(CC)C(=O)c1ccc2c(c1)C1C=CCC1C(C(=O)O)N2 (configuration not stated)	+	.	.	85.4*	17.2
c1ccc2c(c1)[nH]c1cnccc12	i	2.8	-5.3	-4.1	-3.0
O=C(O)c1cccc2c1NC(c1cccc([N+](=O)[O-])c1)C1CC(Sc3ccccc3[N+](=O)[O-])C(Cl)C21 (configuration not stated)	i	34.8*	10.1	81.7*	11.5
O=c1[nH]c(=O)n(-c2cccc(Cl)c2)c(O)c1/C=N/c1ccccn1	+	8.8	-18.9	85.3*	-33.3
Cc1cccc(N2CCc3c2nc2ccccc2c3N)c1	i	94.4*![fluorescence artefact?]	-4.0	7.8	-12.5
O=C1CC(=O)N(c2ccc(Cl)cc2)C(=O)N1	i	.	.	-7.9	-37.7
CCCCn1c(N)c(C(=O)NCCN2CCOCC2)c2nc3ccccc3nc21	i	5.6	-5.2	-1.6	-23.4
Nc1cccc2c1Cc1cc([N+](=O)[O-])ccc1-2	.	.	.	.	-28.6
O=C1NC(=O)C2=Cc3ccc(O)cc3OC2(O)N1 (configuration not stated)	i	4.2	89.9*	?	.
COc1cc2c(c(OC)c1OC)-c1ccc(O)cc1[C@@H](NC(C)=O)CC2	.	.	.	.	-3.6
O=C1c2ccccc2C(=O)N1Cc1nc2ccccc2c(=O)n1-c1ccccn1	i	31.1*	-16.1	1.5	-7.9
CN(C)P(=NC(=S)c1cccn1C)(N(C)C)N(C)C	i	1.5	0.4	4.9	36.6*
COCCCn1c(N)c(C(=O)Nc2ccccc2)c2nc3ccccc3nc21	i	1.4	-3.5	-2.4	-2.2
O=S1(=O)CCN(CCc2c[nH]c3ccccc23)CC1	+	-4.8	1.9	+	8.2
CCCC(=O)NC(Oc1ccc(C(C)=O)cc1)C(Cl)(Cl)Cl (configuration not stated)	i	4.0	62.9*	-8.1	-15.2
CCCCn1c(NC(=O)c2ccc(Br)o2)c(C(=O)OCC)c2nc3ccccc3nc21	i	7.1	-25.9	-5.2	-26.3
O=C(Nc1ccc(Cl)cc1C(=O)c1ccccc1)c1ccc(Br)o1	i	-12.9	-11.2	7.6	-0.4
Cc1cc(/C=C2/C(=O)NC(=O)N(C)C2=O)c(C)n1-c1ccccc1	+	2.1	1.1	68.7	-12.3
CCN(CC)C(=O)c1ccc(N(Cc2ccccc2)S(C)(=O)=O)cc1	i	.	.	-4.5	8.7
O=c1[nH]c(=S)[nH]c(O)c1N=Nc1ccc2c(c1)OCCO2	?	0.8	-56.4	?	-62.0
O=C(Cn1cc(C(=O)c2ccccc2F)c2ccccc21)NCc1ccco1	i	5.4	7.5	-7.6	-12.2
C=CCNC(=S)N1Cc2cc(Br)ccc2-n2nncc2C1	.	.	.	.	-101.9
O=c1[nH]c(=O)n(CCC2=CCCCC2)c(O)c1/C=N/Nc1ccccc1	i	14.3	-26.3	1.5	-12.1
CCOC(=O)COc1ccc(/C=C2\C(=O)NC(=S)N(c3ccc(OC)cc3)C2=O)cc1OC	i	.	.	-5.6	39.3*
O=C(c1cc(F)ccc1F)C1CCCN(Cc2ccc3nonc3c2)C1 (configuration not stated)	i	1.6	-1.1	1.1	1.9
SMILES	PABP polyA inh	eIF4E 4G PPI	EBV gp42 inh	eIF4H inh	MLLE-PAM2 inh
C=CCn1c(O)c(C=Nc2ccc(N(CC)CC)cc2)c(=O)[nH]c1=O	+	-19.4	4.9	53.8*	-6.2
C[C@]12CC[C@@H](O)CC1=CC(=O)C1C2CC[C@]2(C)C(=O)[C@H](O)CC12 (some centres not stated)	.	.	.	.	8.2
COc1ccc(/C=C2/C(=O)NC(=O)N(c3ccc(C)c(C)c3)C2=O)cc1CN1C(=O)c2ccccc2C1=O	+	3.8	-1.2	50.1*	27.0
N#CC1c2ccccc2-n2nncc2CN1C(=O)c1ccccc1F (configuration not stated)	.	.	.	.	-1.0
O=[N+]([O-])c1cccc(CN2CCN(Cc3ccc(Br)cc3)CC2)c1	i	4.1	-7.2	-12.3	-3.2
COP(=S)(OC)SCN1C(=O)c2ccccc2C1=O	i	-1.9	-8.4	2.9	27.8
CCCCCCN=C(C)c1c(O)n(CCCC)c(=O)[nH]c1=O	i	16.1	-9.3	1.1	0.8
Cc1ccc(N2C(=O)NC(=O)/C(=C/c3ccoc3)C2=O)cc1	?	35.3*	10.2	?	-83.5
CCN(CC)C(=O)c1ccc2c(c1)C1C(Cl)C(Sc3ccccc3[N+](=O)[O-])CC1C(C(=O)O)N2 (configuration not stated)	+	7.3	2.4	90.5*	38.8
Cc1ccc(-n2c(=O)[nH]c3ccccc3c2=O)cc1[N+](=O)[O-]	.	.	.	.	-7.2
CC/C(=C\C=C\[C@@H]1C=C[C@@H]2CCC[C@H]2[C@@H]1C(=O)c1ccc[nH]1)[C@@H]1O[C@@H]([C@@H](C)C(=O)O)CC[C@@H]1C	i	-0.6	-0.9	31.5	.
C1=C(c2c[nH]c3ccccc23)CCNC1	+	-0.8	-23.1	95.0*	.
CN(C)c1ccc(C=C2C(=O)NC(=S)NC2=O)cc1[N+](=O)[O-]	i	7.2	-27.9	14.8	40.0*
O=C(N/N=C/c1c(O)n(Cc2ccco2)c(=O)[nH]c1=O)c1ccccc1O	i	-0.5	-14.6	53.2*	-57.5
COc1cccc(N2C(=O)CC(=O)NC2=O)c1	+	4.0	-15.9	76.6*	-15.4
O=c1[nH]c(=S)[nH]c(O)c1N=Nc1ccc2c(c1)OCO2	i	5.7	-42.2	53.1*	-34.2
Cc1cc(/C=C2\C(=O)NC(=O)N(c3ccccc3F)C2=O)c(C)n1-c1cc(C(=O)O)cc(C(=O)O)c1	+	.	.	65.0	15.5
CC(=O)OC1N=C(c2ccccc2)c2ccccc2NC1=O (configuration not stated)	i	-3.5	5.0	-0.7	0.9
CCN(CC)c1ccc(CNCCc2ccc(F)cc2)cc1	i	1.4	-19.7	-4.8	-2.7
Cc1cc(C=C2C(=O)NC(=S)NC2=O)c(C)n1-c1ccc2c(c1)OCO2	+	2.3	60.6*	92.0	-57.0
CCC1(CC)C(=O)NC(=O)N(CCc2ccccn2)C1=O	.	.	.	.	11.8
CCC(C)NC(=O)c1c(N)n(CCCOC)c2nc3ccccc3nc12 (configuration not stated)	+	15.1	23.1	60.6*	7.8
c1ccc(-c2[nH]c(-c3ccccc3)[n+](CC3CO3)c2-c2ccccc2)cc1 (configuration not stated)	i	-1.2	56.8*	-3.9	9.9
O=c1[nH]c(=O)n(CCC2=CCCCC2)c(O)c1/C=N/Nc1cccc2ccccc12	+	0.5	-10.3	?	2.7
